# Data: PubChem BioAssay (NCI)
# About 79,000 compounds went through this panel and 15% of them were active in at least one assay; those are over-represented in the sample as a whole. A number with no mark means an inactive call. Calls of active or inactive are those of the source. Cut-off read from the data, not from the text of the source: active = growth inhibition above about 70%; inactive = the rest.
# What was measured:
# [1] = NCI Yeast Anticancer Drug Screen. Data for the sgs1 strain (AID 173);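 note: 0% = growth of vehicle-only control cultures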; conditions: S. cerevisiae sgs1 mutant, hits give high values
# How it was run: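 Strain with an altered DNA repair or cell cycle pathway exposed to compound. Growth then measured. Value = inhibition versus vehicle control.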
# [2] = NCI Yeast Anticancer Drug Screen. Data for the mlh1 rad18 strain (AID 175); conditions: S. cerevisiae mlh1 rad18 strain growth inhibition, hits give high values
# How it was run: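 A repair-deficient yeast strain is exposed to test compound, and growth is scored relative to vehicle-treated controls.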
# [3] = NCI Yeast Anticancer Drug Screen. Data for the rad18 strain (AID 177); conditions: S. cerevisiae rad18 mutant growth inhibition, hits give high values
# How it was run: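 DNA-repair-defective yeast; compound treatment; growth inhibition scored against vehicle.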
# [4] = NCI Yeast Anticancer Drug Screen. Data for the rad52 strain (AID 147);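 note: 0% = growth of vehicle-treated control cultures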; conditions: S. cerevisiae rad52 mutant growth inhibition, hits give high values
# How it was run: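 Growth of repair-deficient yeast cells was compared between compound-treated and vehicle-treated cultures to give percent inhibition.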
# [5] = NCI Yeast Anticancer Drug Screen. Data for the wt1 strain (AID 149);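 note: 0% = growth of vehicle-treated wt1 cultures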; conditions: S. cerevisiae wt1 strain (SPY 50644) growth inhibition, hits give high values
# How it was run: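 Growth inhibition read against vehicle controls after compound exposure of the wt1 yeast strain.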
# [6] = NCI Yeast Anticancer Drug Screen. Data for the rad50EPP+ strain (AID 151);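 note: 0% = growth of vehicle-treated control cultures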; conditions: S. cerevisiae rad50 mutant strain, hits give high values
# How it was run: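 Measured: growth inhibition of rad50EPP+ yeast. Reference: vehicle-treated controls. Screen uses strains with defined genetic alterations in DNA damage repair or cell cycle control.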
# [7] = NCI Yeast Anticancer Drug Screen. Data for the rad50 strain (AID 155);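 note: 0% = growth of vehicle-only cultures of the same strain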; conditions: S. cerevisiae rad50 strain growth inhibition, hits give high values
# How it was run: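 Readout: growth inhibition relative to vehicle-treated cultures. Compound exposure was carried out in a genetically defined yeast strain deficient in DNA damage repair.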
# [8] = NCI Yeast Anticancer Drug Screen. Data for the mec2-1 strain (AID 157); conditions: S. cerevisiae mec2-1 strain, hits give high values
# How it was run: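 Compounds were applied to mec2-1 yeast cells. Their growth was then compared with that of vehicle-treated cultures to give growth inhibition.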
# [9] = NCI Yeast Anticancer Drug Screen. Data for the rad14 strain (AID 159);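 note: 0% = growth of vehicle-treated control cultures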; conditions: S. cerevisiae rad14 strain growth inhibition, hits give high values
# How it was run: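 Growth inhibition vs vehicle controls; genetically altered yeast strain (DNA damage repair defect) treated with test compounds.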
# [10] = NCI Yeast Anticancer Drug Screen. Data for the sgs1 mgt1 strain (AID 161);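 note: 0% = growth of cultures given vehicle only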; conditions: S. cerevisiae sgs1 mgt1 strain, hits give high values
# How it was run: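 Percent growth inhibition was derived by comparing compound-exposed mutant yeast with vehicle-exposed cultures. The strain carries alterations in DNA damage repair.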
# [11] = NCI Yeast Anticancer Drug Screen. Data for the CLN2oe strain (AID 163);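 note: 0% = growth of vehicle-only control cultures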; conditions: S. cerevisiae CLN2oe strain, hits give high values
# How it was run: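 Cells of an engineered yeast line with disturbed cell-cycle regulation are treated with compound. Inhibition of growth is then calculated relative to the vehicle-treated reference.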
# [12] = NCI Yeast Anticancer Drug Screen. Data for the cln2 rad14 strain (AID 165);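 note: 0% = growth equal to vehicle treated cultures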; conditions: S. cerevisiae cln2 rad14 strain, hits give high values
# How it was run: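 Strain: cln2 rad14 yeast, altered in cell cycle control and DNA damage repair. Read-out: growth inhibition vs vehicle.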
# [13] = NCI Yeast Anticancer Drug Screen. Data for the bub3 strain (AID 167); conditions: S. cerevisiae bub3 mutant strain, hits give high values
# How it was run: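 Readout: yeast growth inhibition, expressed relative to vehicle-only wells. The test organism is a mutant strain from a panel with lesions in DNA repair or checkpoint genes.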
# [14] = NCI Yeast Anticancer Drug Screen. Data for the wt2 strain (AID 169);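 note: 0% = growth of vehicle-treated yeast cultures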; conditions: S. cerevisiae wt2 strain growth inhibition, hits give high values
# How it was run: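 Growth of compound-treated yeast is measured and expressed as inhibition relative to vehicle-only controls.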
# [15] = NCI Yeast Anticancer Drug Screen. Data for the mlh1 strain (AID 171);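 note: 0% = growth of vehicle-treated control cultures of the same strain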; conditions: S. cerevisiae mlh1 strain growth inhibition, hits give high values
# How it was run: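 Test agents were incubated with yeast bearing a defined DNA damage repair or cell cycle control alteration; values are growth inhibition normalised to vehicle-treated cultures.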
# [16] = NCI Yeast Anticancer Drug Screen. Data for the mgt1 strain (AID 153); conditions: S. cerevisiae mgt1 mutant growth inhibition, hits give high values
# How it was run: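 Compounds were applied to mgt1 mutant yeast, and growth was then compared against vehicle-treated control cultures to give percent inhibition.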
# [17] = at 5.0 µM (retest, dose inferred, filed as 0.5)
# [18] = at 50.0 µM (retest, dose inferred, filed as 5.0)
smiles,measurement,setting,value
NCCc1ccc(OCc2ccccc2)c(OCc2ccccc2)c1,growth inhibition,[1]; at 33.0 µM,95% (active)
same,growth inhibition,[1]; at 100.0 µM,96% (active)
same,growth inhibition,[2]; [17],24%
same,growth inhibition,[2]; [18],96% (active)
same,growth inhibition,[2]; at 50.0 µM,90.2% (active)
same,growth inhibition,[3]; at 1.2 µM,2%
same,growth inhibition,[3]; at 3.7 µM,15%
same,growth inhibition,[3]; at 11.0 µM,45%
same,growth inhibition,[3]; at 33.0 µM,91% (active)
same,growth inhibition,[3]; at 100.0 µM,94% (active)
CNC(=O)OCC1C2=C(C(=O)C(C)=C(N)C2=O)N2CC3C(N3C)C12OC (centres undefined),growth inhibition,[4]; at 1.2 µM,8%
same,growth inhibition,[4]; at 3.7 µM,50%
same,growth inhibition,[4]; at 11.0 µM,52%
same,growth inhibition,[4]; at 33.0 µM,49%
same,growth inhibition,[4]; at 100.0 µM,72% (active)
same,growth inhibition,[5]; at 1.2 µM,-2%
same,growth inhibition,[5]; at 3.7 µM,4%
same,growth inhibition,[5]; at 11.0 µM,4%
same,growth inhibition,[5]; at 33.0 µM,2%
same,growth inhibition,[5]; at 100.0 µM,17%
same,growth inhibition,[6]; at 1.2 µM,0%
same,growth inhibition,[6]; at 3.7 µM,10%
same,growth inhibition,[6]; at 11.0 µM,22%
same,growth inhibition,[6]; at 33.0 µM,30%
same,growth inhibition,[6]; at 100.0 µM,41%
same,growth inhibition,[7]; at 1.2 µM,-12%
same,growth inhibition,[7]; at 3.7 µM,6%
same,growth inhibition,[7]; [17],37%
same,growth inhibition,[7]; at 11.0 µM,15%
same,growth inhibition,[7]; at 33.0 µM,22%
same,growth inhibition,[7]; [18],63%
same,growth inhibition,[7]; at 50.0 µM,51.6%
same,growth inhibition,[7]; at 100.0 µM,52%
same,growth inhibition,[8]; at 1.2 µM,-14%
same,growth inhibition,[8]; at 3.7 µM,2%
same,growth inhibition,[8]; [17],20%
same,growth inhibition,[8]; at 11.0 µM,-1%
same,growth inhibition,[8]; at 33.0 µM,16%
same,growth inhibition,[8]; [18],61%
same,growth inhibition,[8]; at 50.0 µM,55%
same,growth inhibition,[8]; at 100.0 µM,49%
same,growth inhibition,[9]; at 1.2 µM,-18%
same,growth inhibition,[9]; at 3.7 µM,-9%
same,growth inhibition,[9]; at 11.0 µM,0%
same,growth inhibition,[9]; at 33.0 µM,14%
same,growth inhibition,[9]; at 100.0 µM,46%
same,growth inhibition,[10]; [17],30%
same,growth inhibition,[10]; [18],64%
same,growth inhibition,[10]; at 50.0 µM,42.1%
same,growth inhibition,[11]; at 1.2 µM,20%
same,growth inhibition,[11]; at 3.7 µM,22%
same,growth inhibition,[11]; at 11.0 µM,17%
same,growth inhibition,[11]; at 33.0 µM,35%
same,growth inhibition,[11]; at 100.0 µM,37%
same,growth inhibition,[12]; [17],10%
same,growth inhibition,[12]; [18],44%
same,growth inhibition,[12]; at 50.0 µM,43.1%
same,growth inhibition,[13]; at 1.2 µM,1%
same,growth inhibition,[13]; at 3.7 µM,-4%
same,growth inhibition,[13]; [17],20%
same,growth inhibition,[13]; at 11.0 µM,-5%
same,growth inhibition,[13]; at 33.0 µM,9%
same,growth inhibition,[13]; [18],43%
same,growth inhibition,[13]; at 50.0 µM,29.4%
same,growth inhibition,[13]; at 100.0 µM,23%
same,growth inhibition,[14]; at 1.2 µM,-33%
same,growth inhibition,[14]; at 3.7 µM,-40%
same,growth inhibition,[14]; at 11.0 µM,-39%
same,growth inhibition,[14]; at 33.0 µM,-5%
same,growth inhibition,[14]; at 100.0 µM,21%
same,growth inhibition,[15]; at 1.2 µM,-17%
same,growth inhibition,[15]; at 3.7 µM,-4%
same,growth inhibition,[15]; at 11.0 µM,-6%
same,growth inhibition,[15]; at 33.0 µM,14%
same,growth inhibition,[15]; at 100.0 µM,39%
same,growth inhibition,[1]; at 1.2 µM,4%
same,growth inhibition,[1]; at 3.7 µM,8%
same,growth inhibition,[1]; at 11.0 µM,18%
same,growth inhibition,[1]; at 33.0 µM,29%
same,growth inhibition,[1]; at 100.0 µM,54%
same,growth inhibition,[2]; [17],63%
same,growth inhibition,[2]; [18],92% (active)
same,growth inhibition,[2]; at 50.0 µM,67.4%
same,growth inhibition,[3]; at 1.2 µM,12%
same,growth inhibition,[3]; at 3.7 µM,13%
same,growth inhibition,[3]; at 11.0 µM,39%
same,growth inhibition,[3]; at 33.0 µM,73% (active)
same,growth inhibition,[3]; at 100.0 µM,86% (active)
CC1=C(CO)C2=C(C)C3(CC3)[C@@](C)(O)C(=O)C2=C1,growth inhibition,[4]; at 1.2 µM,1%
same,growth inhibition,[4]; at 3.7 µM,9%
same,growth inhibition,[4]; at 11.0 µM,27%
same,growth inhibition,[4]; at 33.0 µM,52%
same,growth inhibition,[4]; at 100.0 µM,81% (active)
same,growth inhibition,[5]; at 1.2 µM,0%
same,growth inhibition,[5]; at 3.7 µM,-1%
same,growth inhibition,[5]; at 11.0 µM,-1%
same,growth inhibition,[5]; at 33.0 µM,0%
same,growth inhibition,[5]; at 100.0 µM,-13%
same,growth inhibition,[6]; at 1.2 µM,-2%
same,growth inhibition,[6]; at 3.7 µM,0%
same,growth inhibition,[6]; at 11.0 µM,0%
same,growth inhibition,[6]; at 33.0 µM,2%
same,growth inhibition,[6]; at 100.0 µM,0%
same,growth inhibition,[16]; at 1.2 µM,-2%
same,growth inhibition,[16]; at 3.7 µM,-1%
same,growth inhibition,[16]; at 11.0 µM,-1%
same,growth inhibition,[16]; at 33.0 µM,-1%
same,growth inhibition,[16]; at 100.0 µM,0%
same,growth inhibition,[7]; at 1.2 µM,1%
same,growth inhibition,[7]; at 3.7 µM,3%
same,growth inhibition,[7]; at 11.0 µM,13%
same,growth inhibition,[7]; at 33.0 µM,42%
same,growth inhibition,[7]; at 50.0 µM,14%
same,growth inhibition,[7]; at 100.0 µM,79% (active)
same,growth inhibition,[8]; at 1.2 µM,0%
same,growth inhibition,[8]; at 3.7 µM,-1%
same,growth inhibition,[8]; at 11.0 µM,1%
same,growth inhibition,[8]; at 33.0 µM,19%
same,growth inhibition,[8]; at 50.0 µM,-0.75%
same,growth inhibition,[8]; at 100.0 µM,66%
same,growth inhibition,[9]; at 1.2 µM,0%
same,growth inhibition,[9]; at 3.7 µM,-2%
same,growth inhibition,[9]; at 11.0 µM,5%
same,growth inhibition,[9]; at 33.0 µM,19%
same,growth inhibition,[9]; at 100.0 µM,59%
same,growth inhibition,[10]; at 50.0 µM,43.9%
same,growth inhibition,[11]; at 1.2 µM,-7%
same,growth inhibition,[11]; at 3.7 µM,-6%
same,growth inhibition,[11]; at 11.0 µM,-13%
same,growth inhibition,[11]; at 33.0 µM,-11%
same,growth inhibition,[11]; at 100.0 µM,-2%
same,growth inhibition,[12]; at 50.0 µM,18.3%
same,growth inhibition,[13]; at 1.2 µM,-4%
same,growth inhibition,[13]; at 3.7 µM,-5%
same,growth inhibition,[13]; at 11.0 µM,-8%
same,growth inhibition,[13]; at 33.0 µM,-14%
same,growth inhibition,[13]; at 50.0 µM,-40.2%
same,growth inhibition,[13]; at 100.0 µM,-13%
same,growth inhibition,[15]; at 1.2 µM,-1%
same,growth inhibition,[15]; at 3.7 µM,0%
same,growth inhibition,[15]; at 11.0 µM,1%
same,growth inhibition,[15]; at 33.0 µM,3%
same,growth inhibition,[15]; at 100.0 µM,8%
same,growth inhibition,[1]; at 1.2 µM,4%
same,growth inhibition,[1]; at 3.7 µM,11%
same,growth inhibition,[1]; at 11.0 µM,29%
same,growth inhibition,[1]; at 33.0 µM,55%
same,growth inhibition,[1]; at 100.0 µM,78% (active)
same,growth inhibition,[2]; at 50.0 µM,0.3%
same,growth inhibition,[3]; at 1.2 µM,44%
same,growth inhibition,[3]; at 3.7 µM,82% (active)
same,growth inhibition,[3]; at 11.0 µM,90% (active)
same,growth inhibition,[3]; at 33.0 µM,93% (active)
same,growth inhibition,[3]; at 100.0 µM,94% (active)
